Values joined by “and” are separate entries in the source; they are usually repeats but may differ in a detail not shown here. Equal entries are not always repeated. Results filed as inconclusive are left out. Active and inactive are the calls of the source. Unless noted, calls come from the whole dose curve; as a rule, active = well fitted curve in the direction sought with a large enough effect; inconclusive = small, poorly fitted or top-dose-only effect, or another doubt; inactive = no such curve, though single readings can be large; an effect the other way counts as inactive or inconclusive.
What was measured:
[1] = Cellular Toxicity (caspase-3) SHSY5Y (AID 657); settings: SH-SY5Y caspase-3 activation, DMSO zero, 10 µM staurosporine = 100%; series mostly up to 91.7 µM
Method in brief: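 Luminescent Caspase-Glo 3/7 read-out, 1 hr room temperature, follows 16 hours of compound treatment of SH-SY5Y cells at 37 °C. Normalization: DMSO basal, 10 uM staurosporine as 100%; AC50 values from Hill-equation concentration-response fits.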

[2] = Cellular Toxicity (caspase-3) BJ (AID 658); settings: BJ fibroblasts, luminescence, normalized: DMSO 0%, staurosporine 100%; series mostly up to 91.7 µM
Method in brief: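 Plated BJ cells (1000/well) rested 5 hr, received compound for 16 hr at 37 °C, then Caspase-Glo 3/7 reagent for 1 hr at room temperature before luminescence reading.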

[3] = Cellular Toxicity (caspase-3) MRC-5 (AID 659); settings: MRC-5 cells, luminescence, normalized: DMSO 0%, 10 µM staurosporine 100%; series mostly up to 91.7 µM
Method in brief: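 Apoptosis readout in MRC-5 cells: luciferase light generated after caspase 3/7 cleaves a peptide-aminoluciferin substrate, measured post 16 hr compound incubation at 37 °C.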

[4] = Cellular Toxicity (caspase-3) Mesangial (AID 660); settings: mesangial cells, normalized: DMSO 0%, 100 µM tamoxifen 100%; series mostly up to 91.7 µM;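 note: combined caspase 3 and 7 activity read by Caspase-Glo luminescence; cells exposed to compound for 16 h before the caspase read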
Method in brief: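 Caspase 3/7 activation measured by Caspase-Glo 3/7 luminescence (20 min, room temperature) following 16 h exposure of mesangial cells (1000/well); AC50 from Hill-equation fit, normalized to DMSO and 100 uM tamoxifen.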

[5] = Cellular Toxicity (caspase-3) SK-N-SH (AID 661); settings: SK-N-SH caspase-3 activation, qHTS, DMSO as zero, staurosporine as full; series mostly up to 91.7 µM
Method in brief: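 Caspase 3/7 activation was read by luminogenic substrate cleavage after 16 hour treatment of SK-N-SH cells. Signal was scaled between DMSO and 10 uM staurosporine, and concentration-response data were fitted with the Hill equation for AC50.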

[6] = Cellular Toxicity (caspase-3) H-4-II-E (AID 663); settings: H-4-II-E rat hepatoma, scaled: DMSO 0%, 100 µM tamoxifen 100%; series mostly up to 92.2 µM;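 note: cells exposed to compound for 16 hr before readout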
Method in brief: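 Caspase 3/7 activation measured in H-4-II-E cells in complete culture medium after 16 hr treatment at 37 °C, using luciferase-coupled substrate readout; AC50 values come from Hill-equation fits of normalized concentration-response data.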

[7] = Cellular Toxicity (caspase-3) Hek293 (AID 664); settings: HEK293 caspase-3 activation, DMSO = 0%, 100 µM tamoxifen = 100%; series mostly up to 92.2 µM;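 note: cells exposed to compound for 16 h at 37 °C before readout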
Method in brief: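 Concentration-response qHTS: caspase 3/7 activation measured by luminescent aminoluciferin substrate cleavage after 16 h compound exposure of Hek 293 cells. AC50 from Hill equation, with DMSO as basal and 100 uM tamoxifen as 100%.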

[8] = Cellular Toxicity (caspase-3) N2a (AID 665); settings: N2a cells, luminescence, normalized: DMSO 0%, 10 µM staurosporine 100%; series mostly up to 92.2 µM;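 note: compound exposure lasted 16 h at 37 °C before readout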
Method in brief: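 Caspase-3/7 activation measured as luminescence from Caspase-Glo reagent (1 h, room temperature) after 16 h compound exposure of mouse N2a cells. AC50 values from Hill-equation concentration-response, scaled between DMSO and 10 uM staurosporine.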

[9] = Cellular Toxicity (caspase-3) NIH 3T3 (AID 666); settings: NIH 3T3 caspase-3 activation, apoptosis/toxicity, 0% DMSO, 100% is 100 µM tamoxifen; series mostly up to 92.2 µM;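 note: caspase signal read after 16 h compound exposure; 0% = DMSO basal and 100% = 100 µM tamoxifen stimulation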
Method in brief: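 Caspase-Glo 3/7 luminescence reported caspase activation in 1000 NIH 3T3 cells/well after 16 h compound exposure at 37 C. DMSO set basal and 100 uM tamoxifen set 100% stimulation; concentration-response modeled with the Hill equation for AC50.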

[10] = Cellular Toxicity (caspase-3) Renal Proximal Tubule (AID 667); settings: renal proximal tubule cells; series mostly up to 91.7 µM;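 note: cells exposed to compound for 16 hours at 37 °C before detection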
Method in brief: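 Caspase 3/7 activation measured by luminescent aminoluciferin release in primary rat proximal tubule cells after 16 hr compound exposure at 37 °C. AC50 from Hill-fitted concentration-response, scaled between DMSO and 10 uM staurosporine.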

[11] = Cell Viability - LYMP2-001 (AID 921); settings: LYMP2-001 lymphoblastoid cell viability; series mostly up to 92.2 µM;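 note: 0% = DMSO only and full inhibition = tetraoctylammonium bromide control wells; nearly all actives have a fitted effect of over 70% in size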
Method in brief: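 Cellular ATP loss read by luciferase luminescence after 24 h compound exposure at 37 C in complete medium. LYMP2-001 lymphoblastoid cells, 2500/well; qHTS concentration-response data fitted with Hill equation for AC50.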

[12] = MultiTox-Fluor Cytotoxicity Assay - LYMP1-001 - Live Cells (AID 947); settings: LYMP1-001 lymphoblastoid cells, live-cell protease fluorescence viability; series mostly up to 92.2 µM;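 note: 0% = DMSO only and full inhibition = tetraoctylammonium bromide control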
[13] = MultiTox-Fluor Cytotoxicity Assay - LYMP1-002 - Live Cells (AID 955); settings: LYMP1-002 lymphoblastoid live-cell protease fluorescence viability; series mostly up to 46.1 µM; note: % is set by controls: 0 for no effect and ±100 for the full control effect
Method in brief: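 After 16 h compound exposure at 37 C, live LYMP1-002 lymphoblastoid cells (2500/well) were quantified by cleavage of cell-permeant GF-AFC substrate, read at 405/510 nm after 60 min. Concentration-response fitted with Hill equation for AC50.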

[14] = MultiTox-Fluor Cytotoxicity Assay - LYMP1-003 - Dead Cells (AID 961); settings: LYMP1-003 lymphoblastoid cells, dead-cell protease fluorescence; series mostly up to 92.2 µM; note: nearly all actives have a fitted effect of over 70% in size
Method in brief: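 LYMP1-003 lymphoblastoid, 2500 cells/well, 5 hr settle then 16 hr cpd at 37 C; MultiTox-Fluor reagent 60 min RT; Ex/Em 485/520 dead-cell signal; norm. DMSO = 0%, 15 uM tetraoctylammonium bromide = 100%; Hill AC50.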

[15] = qHTS assay for small molecule agonists of the antioxidant response element (ARE) signaling pathway measured by Nrf2-dependant transcriptional activity (AID 720636; active = well fitted curve in the direction sought with a large enough effect in the repeat runs; an effect the other way counts as inactive or inconclusive;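 note: HepG2 cells with an ARE-driven luciferase reporter; % of control where 0% means no effect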); settings: ARE-luc HepG2, Nrf2 luciferase reporter, 16 h; series mostly up to 92.4 µM
Method in brief: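 ONE-Glo luminescence, read 30 min after reagent addition at room temperature, reflected ARE reporter activity in HepG2 cells that had been incubated with compound for 16 hr at 37 C in 1% dialyzed FBS.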

[16] = qHTS assay for small molecule antagonists of the retinoid-related orphan receptor gamma (ROR-gamma) signaling pathway - cell viability counter screen (AID 720652; active = well fitted curve in the direction sought with a large enough effect in the repeat runs; an effect the other way counts as inactive or inconclusive;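 note: CHO reporter cells with doxycycline-induced ROR-gamma expression; compound exposure lasted 16 hr before ATP read; % is set by controls: 0 for no effect and ±100 for the full control effect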); settings: RORgamma reporter cell line viability counter screen; series mostly up to 92.2 µM
Method in brief: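 Cytotoxicity counter screen: intracellular ATP (CellTiter-Glo luminescence) measured in the doxycycline-induced CHO RORE-luciferase reporter line after 16 hr compound exposure at 37 C, 5% CO2.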

[17] = qHTS assay for small molecule agonists of the antioxidant response element (ARE) signaling pathway measured by Nrf2-dependant transcriptional activity - cell viability counter screen (AID 720653; active = well fitted curve in the direction sought with a large enough effect in the repeat runs; an effect the other way counts as inactive or inconclusive; note: % is set by controls: 0 for no effect and ±100 for the full control effect); settings: ARE-bla HepG2 viability, CellTiter-Glo ATP luminescence, 16 h; max response: active compounds read low
Method in brief: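 ARE-bla HepG2 cells (2,000/well) rested 5 hrs at 37C/5% CO2, then exposed to compounds in DMSO for 16 hrs. Viability was read in the same wells as intracellular ATP by luminescence, 30 min at room temperature after reagent addition.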

[18] = qHTS assay for cell viability of HEK293 cells (AID 743288); settings: ATP luminescence (CellTiter-Glo), 18 h; max response: active compounds read low; note: % is set by controls: 0 for no effect and ±100 for the full control effect; nearly all actives have a fitted effect of over 50% in size
Method in brief: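 Readout is luciferase-coupled ATP content (CellTiter-Glo luminescence, 30 min room temperature) as a measure of metabolically competent cells. Parental HEK293 cells were plated 5 h or more before compound addition, then treated 18 h at 37 C.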

[19] = qHTS assay for cell viability of the p53RE-bla HCT-116 cell line (AID 743292); settings: p53RE-bla HCT-116 viability, ATP luminescence, 16 h; series mostly up to 95 µM; note: % is set by controls: 0 for no effect and ±100 for the full control effect; nearly all actives have a fitted effect of over 55% in size
Method in brief: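 After plating at 4,000 cells per well and a 5 h rest at 37 C, HCT-116 cells carrying p53RE-bla received test chemicals in DMSO. Sixteen hours later at 37 C, CellTiter-Glo was added and luminescence recorded following 30 min at room temperature.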

[20] = qHTS assay for small molecule activators of the human pregnane X receptor (PXR) signaling pathway (AID 720659; call rule not given here; note: 0% is about no effect); settings: DPX-2 HepG2 CYP3A4-luciferase, 24 h; series mostly up to 92.3 µM

Cc1ccccc1O
inactive: outcome [1] | outcome [2] | outcome [3] | outcome [4] | outcome [5] | outcome [6] | outcome [7] | outcome [8] | outcome [9] | outcome [10] | outcome [11] | outcome [12] | outcome [13] | Potency [14] | Potency [15] | outcome [16] | max response [17] -2.37% and 9.1% | max response [18] -5.04% and -4.42% | outcome [19] | outcome [20]

— PubChem BioAssay (NCATS)
